# Source: PubChem BioAssay (National Center for Advancing Translational Sciences (NCATS))
# ELG1 DNA repair: qHTS screen for small molecules that inhibit ELG1-dependent DNA repair in human embryonic kidney (HEK293T) cells expressing luciferase-tagged ELG1; HEK293T ELG1-luciferase reporter, luminescence, 16 h; DNA damage induced by 5-fluorouridine; Potency, µM (highest dose often 46.1 µM), without a hit: top-dose activity change, negative = inhibition, hits mostly inhibitors; 2.3% of 330,000 active; further: on the % scale 0 is the no-effect control and ±100 the full control effect; nearly all actives have a fitted effect of over 55% in size
#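 Reporter activity after DNA damage by 5-fluorouridine is monitored. Compound-treated cells incubate 16 hr at 37 °C, then ONE-Glo is added for 30 min before luminescence reading.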
# RORgamma inh: qHTS for inhibitors of ROR gamma transcriptional activity. Nuclear receptor ROR-gamma (Mus musculus), P51450. Drosophila S2 Gal4-RORgamma UAS-luciferase reporter, 20 h. Potency, µM (doses to about 53.6 µM), for inactives: at the top dose activity change, negative = inhibition, most hits filed as inhibitors. 5.4% of 310,000 active; further: on the % scale 0 is the no-effect control and ±100 the full control effect; nearly all actives have a fitted effect of over 60% in size
# Target sequence (P51450 whole entry, looked up, the tested form may be a part): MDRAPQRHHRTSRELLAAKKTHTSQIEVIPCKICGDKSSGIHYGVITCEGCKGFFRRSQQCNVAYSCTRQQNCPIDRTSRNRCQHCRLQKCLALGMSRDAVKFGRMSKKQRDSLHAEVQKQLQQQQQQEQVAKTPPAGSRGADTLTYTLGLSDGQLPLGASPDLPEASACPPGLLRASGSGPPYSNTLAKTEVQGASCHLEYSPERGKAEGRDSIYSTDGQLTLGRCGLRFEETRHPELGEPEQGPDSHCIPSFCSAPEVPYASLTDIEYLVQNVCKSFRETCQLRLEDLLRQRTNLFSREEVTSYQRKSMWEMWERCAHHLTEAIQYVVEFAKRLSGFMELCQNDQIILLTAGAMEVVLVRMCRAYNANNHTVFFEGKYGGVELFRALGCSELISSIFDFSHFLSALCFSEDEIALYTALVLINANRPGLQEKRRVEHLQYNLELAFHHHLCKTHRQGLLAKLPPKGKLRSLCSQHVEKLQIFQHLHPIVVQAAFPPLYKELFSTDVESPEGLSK
#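 Drosophila S2 cells stably expressing Gal4-DBD/mouse RORγ fusion under metallothionein promoter plus UAS-luciferase; compound 1 h, then 700 uM CuSO4 induction for 20 h at ambient temperature; inhibition read as reduced luminescence.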
# MCF10A rereplic: A quantitative high throughput screen for small molecules that induce DNA re-replication in MCF 10a normal breast cells. AID 624296, 2012. Potency, µM (series often up to 46.1 µM), for inactives: at the top dose activity, positive = re-replication, hits mostly activators. 2.9% of 350,000 active. MCF 10A DNA re-replication, Hoechst nuclear intensity, 48 h; further: % of control where 0% means no effect; nearly all actives have a fitted effect of over 50% in size
# Gal4-VP16 FLuc: VP16 counterscreen qHTS for inhibitors of ROR gamma transcriptional activity; Drosophila S2 Gal4-VP16 UAS-luciferase, luminescence, 20 h; Potency, µM (highest dose often 53.6 µM), for inactives: at the top dose activity, negative = inhibition, hits mostly inhibitors; 3.5% of 310,000 active; AID 2546, 2010;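 further: Gal4-VP16 expression switched on by copper sulfate through the metallothionein promoter; on the % scale 0 is the no-effect control and ±100 the full control effect; nearly all actives have a fitted effect of over 50% in size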
# SW480 rerep: A quantitative high throughput screen for small molecules that induce DNA re-replication in SW480 colon adenocarcinoma cells; SW480 DNA re-replication, Hoechst DNA content imaging, 48 h; Potency, µM (highest dose often 46.1 µM), for inactives: top-dose re-replication activation, hits mostly activators; 1.8% of 340,000 active; further: % of control where 0% means no effect; nearly all actives have a fitted effect of over 55% in size
#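 SW480 cells exposed to compounds for 48 hr at 37 C, 5% CO2, then Hoechst-stained 40 min. Nuclear DNA content imaged by fluorescence scanning (405 nm excitation, 500-530 nm emission); re-replication scored as increased high-intensity nuclei.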
# Starred values were filed as active, the others as inactive; ? = inconclusive; / = no result given; [ ] = dose if it differs, or a comment. A selection: hits, their analogues and other compounds. The true share with any hit is near 10%. The call rests on the fitted dose curve; in most records, active means well fitted curve in the direction sought with a large enough effect; inconclusive means small, poorly fitted or top-dose-only effect, or another doubt; inactive means no such curve, though single readings can be large; an effect the other way counts as inactive or inconclusive. Potency means the concentration at half of the fitted maximal effect.
SMILES,ELG1 DNA repair,RORgamma inh,MCF10A rereplic,Gal4-VP16 FLuc,SW480 rerep
COc1ccc(-n2c(C)cc(C(=O)COC(=O)c3cc(NC(=O)c4cccs4)c(OC)c(OC)c3)c2C)cc1,-17%,28%,-5%,0%,-2%
Cc1ccc(OCCOC(=O)c2c(-c3ccccc3)noc2C)cc1,?,?,?,2%,99%
O=C(Nc1ccccn1)c1ccc([N+](=O)[O-])o1,-25%,?,9.2µM*,?,?
O=C(NN=Cc1ccc2c(c1)OCO2)NN=Cc1ccc2c(c1)OCO2,/,/,?,/,19%
O=C(N[C@@H](Cc1ccccc1)C(=O)OCc1ccccc1)c1nc[nH]c1C(=O)NCc1ccccc1,-4%,10µM*,10%,?,1%
O=S1(=O)CCC(NC(=S)Nc2ccccc2)C1 (stereo unspecified),1%,12%,1%,5%,4.1µM*
CCOC(=O)c1c(C)[nH]c(C(=O)CN2C(=O)NC3(CCCC3)C2=O)c1C,?,21%,2%,9%,-4%
O=C(Nc1ccc(F)cc1)C1CCN(c2ncnc3c2nc2n3CCCCC2)CC1,?,29%,12%,-5%,1%
O=C(O)CCCNC(=O)/C(=C\c1ccc(Cl)cc1)NC(=O)c1ccc(Br)cc1,?,-1%,-15%,-2%,-3%
Cc1noc(C)c1C(=O)N1CCC[C@@]2(CCN(Cc3cc(C(F)(F)F)cc(C(F)(F)F)c3)C2)C1,/,20%,/,-5%,/
O=c1c2ccccc2nc(/C=C/c2ccccc2)n1CCCO,-28%,-1%,3%,-15%,?
COc1ccc(OCC(=O)Nc2ccc(S(=O)(=O)N(C)c3ccccc3)cc2)cc1,1%,/,2%,/,3%
CCOC(=O)C(C)On1c(-n2nc(C)cc2C)nc2ccccc2c1=O (stereo unspecified),-29%,2.5µM*,2%,6.3µM*,-4%
CCOC(=O)c1c(C)[nH]c(C(=O)CN2C(=O)NC(C)(c3ccc4ccccc4c3)C2=O)c1C (stereo unspecified),16µM*,36%,-2%,-4%,13%
CCOc1ccc(NC(=S)N2CCN(C/C=C/c3ccccc3)CC2)cc1,-15%,14µM*,18%,?,-5%
Cc1nn(-c2ccccc2)c2sc(C(=O)NNC(=O)COc3ccccc3)cc12,?,7.1µM*,0%,10µM*,-1%
Cc1ccc(S(=O)(=O)N2CCN(S(=O)(=O)N3CCC(C)CC3)CC2)cc1C,-2%,-16%,18µM*,-4%,2%
COc1ccc(C(=O)c2cc([N+](=O)[O-])ccc2N2CCOCC2)cc1,?,-15%,?,3%,0.37µM*
C=CCNC(=O)O/N=C/c1csc([N+](=O)[O-])c1,14%,15%,-9%,-3%,?
Cc1ccc(S(=O)(=O)N/N=C\c2cc3c(cc2Br)OCO3)cc1,-9%,?,4.6µM*,6%,?
c1ccc(N/N=C(\Cc2nc3ccccc3[nH]2)c2ccccc2)cc1,?,-16%[10 µM],?,?,15%
S=C(Nc1ccccc1)N1CCC(Cc2ccccc2)CC1,-16%,6.3µM*,13%,6.3µM*,-3%
CC(C)c1ccc(Cn2ccc3c4c(N)nc(NC5CC5)nc4ccc32)cc1,/,16µM*,/,?,/
CCOC(=O)C1=NN(C(=O)c2cccc(Br)c2)C(O)(C(C)(C)C)C1 (stereo unspecified),-11%,14µM*,/,?,/
Cc1cccc(NC(=S)N2CCCCCC2)c1C,?,?,-27%,?,-8%
SMILES,ELG1 DNA repair,RORgamma inh,MCF10A rereplic,Gal4-VP16 FLuc,SW480 rerep
O=C(Nc1nnc(-c2ccccc2)o1)c1ccc(Cl)cc1,/,0.71µM*,?,1.4µM*,22%
COc1cc(SC)ccc1C(=O)Nc1ccon1,?,57%,-1%,10%,-2%
COc1cccc(/C=N/NC(=O)c2nc(-c3ccccc3)cc(-c3ccccc3)n2)c1,7.3µM*,-6%,?,-15%,-5%
COC(=O)CCC(=O)NNC(=O)CCCOc1ccc(Cl)cc1Cl,15%,12%,-23%,?,-2%
COc1ccccc1NC(=O)c1cc(-c2ccc(OC)c(OC)c2)nc2ccccc12,-6%,23%,14%,2%,16%
CCC(C)(C)C1CCC(=NNC(=S)Nc2cccnc2)CC1 (stereo unspecified),2%,?,6%,16%,?
COc1ccc(CCNc2c(C)c(C)nc3ncnn23)cc1,-1%,-30%,?,6.3µM*,8.2µM*
Cc1ccc2nc(NC(=O)C3CCCN(S(=O)(=O)c4cccc5nsnc45)C3)sc2c1 (stereo unspecified),18µM*,?,17%,4%,11%
Cc1ccc(-c2c(C)sc3nc(CN4CCN(CC(=O)NC5CC5)CC4)[nH]c(=O)c23)cc1,-2%,/,9%,/,-2%
O=S(=O)(c1ccc(-c2csc(-c3cccnc3)n2)cc1)N1CCCCC1,23µM*,?,22%,-21%,3%
C(=N\NC1=NCCN1)/c1ccncc1,-10%,-10%,28%,3%,-12%
CC(C)CCN1NC2(CCCC(C)C2)NC1=S (stereo unspecified),13%,7.1µM*,?,-30%,?
CC(C)OC(=O)CN1C(=O)S/C(=C/c2ccc(N3CCCCC3)o2)C1=O,?,?,26%,13µM*,?
C=CCNC(=O)c1oc2ccc(S(=O)(=O)N3CCC4(CC3)OCCO4)cc2c1C,?,2%,-1%,10%,4%
Cc1cc(C)n2c(SCC(O)=C(C#N)c3nc4ccccc4[nH]3)nnc2n1,/,/,7%,/,-28%
Cc1cccc(NC(=O)CC2C(=O)NC3CCCCC3N2C(=O)c2ccccc2Cl)c1 (stereo unspecified),3%,-4%,1%,5%,-8%
OCC[C@@H]1C[C@H](O)[C@@H](O)[C@]2(CCc3ccccc3CO2)O1,5%,-13%,-3%,-13%,-22%
CC(C)C(=O)NNC(=O)CN1CCN(c2nc(-c3ccccc3)cs2)CC1,-1%,3%,9%,0%,-1%
COc1cccc(-n2c(N)c(C(=O)Nc3c(C)n(C)n(-c4ccccc4)c3=O)c3nc4ccccc4nc32)c1,0%,13%,?,-8%,-7%
CCOC(=O)C1=C(NC(=S)NC(=O)c2ccccc2)c2ccccc2CC1(C)CC (stereo unspecified),-19%,6.3µM*,13µM*,7.1µM*,10%
CCCCN1C(=O)N(CCc2ccc(F)cc2)S(=O)(=O)c2cc(C(F)(F)F)ccc21,14%,/,24%,/,-11%
